Source: PubChem BioAssay AID2284196 (EPA ToxCast)
The source made the active and inactive calls. The calls were made as follows: active = hit-call score of the fitted dose curve at least 0.9, where 1 is the maximum; inactive = score below 0.9.

What follows are compounds tested against human Peripheral-type Benzodiazepine Receptor (PBR/TSPO) Antagonism, TSPO (gene 706) (UniProt P30536) (assay: ERF_FR_MP_hTSPO: Eurofins (ERF) Radioligand Binding LeadHunter Assay for human Peripheral-type Benzodiazepine Receptor (PBR/TSPO) Antagonism).
Sequence of human Peripheral-type Benzodiazepine Receptor (PBR/TSPO) Antagonism, TSPO (gene 706) (P30536 whole entry, looked up): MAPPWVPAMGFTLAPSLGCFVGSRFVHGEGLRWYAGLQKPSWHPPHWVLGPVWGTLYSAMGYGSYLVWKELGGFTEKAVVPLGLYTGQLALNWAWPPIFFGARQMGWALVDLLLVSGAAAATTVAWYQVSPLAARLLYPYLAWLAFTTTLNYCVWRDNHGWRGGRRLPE
Experimental: ERF_FR_MP_hTSPO is a biochemical, single-readout assay that uses extracted gene-proteins in a cell-free assay. Measurements were taken 0.25 hour after chemical dosing in a 96-well plate. See PBR Human Binding (Antagonist Radioligand) Assay, Cerep.ERF_FR_MP_hTSPO is an assay component calculated from the ERF_FR_MP_hTSPO assay. It is designed to measure radioligand binding using a type of binding reporter as detected by scintillation counting with radiometry technology.Data from the assay component ERF_FR_MP_hTSPO was analyzed at the assay endpoint, ERF_FR_MP_hTSPO, in the positive analysis fitting direction relative to DMSO as the negative control and baseline of activity. Using a type of binding reporter, loss-of-signal activity can be used to understand changes in binding as they relate to gene TSPO. To generalize the intended target to other relatable targets, this assay endpoint is annotated to the membrane protein intended target family, where the subfamily is mitochondrial associated translocator protein.
Human glioblastoma U118MG cells are used to prepare peripheral benzodiazepine receptor in modified Tris-HCl buffer pH 7.4. A 100 ug aliquot is incubated with 0.2 nM [3H] PK-11195 for 15 minutes at room temprature. Non-specific binding is estimated in the presence of 10 uM PK-11195. Membranes are filtered and washed, the filters are then counted to determine [3H] […]
For O=C(/C=C/c1ccc(O)cc1)CC(=O)/C=C/c1ccc(O)cc1, the AC50 was 891 nM (active).
COc1cc(CCC(=O)CC(=O)CCc2ccc(O)c(OC)c2)ccc1O was tested, and the outcome was “inactive”.
